Whole data set: some 110,000 compounds, median “z-score” near -0.1, cut for the highest 2% near 2. This excerpt belongs to a sample that is enriched for the highest values. The source made the active and inactive calls.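 How the source made its calls: active means z-score in the third read window above 3 or below -3; inactive means the rest.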

The target of the test is Metabotropic glutamate receptor 8 (Rattus norvegicus) (UniProt P70579). As to the kind of experiment: mGluR8 Gi/Go-coupled signaling modulation – cell-based, rat, thallium flux, HTS, primary screen (AID 488969). As to conditions: HEK293 rat mGluR8, GIRK (G protein-gated inwardly rectifying potassium channel) thallium flux, FluoZin2; at 10 µM; stronger effect = higher value.
Sequence of Metabotropic glutamate receptor 8 (Rattus norvegicus) (P70579 whole entry, looked up): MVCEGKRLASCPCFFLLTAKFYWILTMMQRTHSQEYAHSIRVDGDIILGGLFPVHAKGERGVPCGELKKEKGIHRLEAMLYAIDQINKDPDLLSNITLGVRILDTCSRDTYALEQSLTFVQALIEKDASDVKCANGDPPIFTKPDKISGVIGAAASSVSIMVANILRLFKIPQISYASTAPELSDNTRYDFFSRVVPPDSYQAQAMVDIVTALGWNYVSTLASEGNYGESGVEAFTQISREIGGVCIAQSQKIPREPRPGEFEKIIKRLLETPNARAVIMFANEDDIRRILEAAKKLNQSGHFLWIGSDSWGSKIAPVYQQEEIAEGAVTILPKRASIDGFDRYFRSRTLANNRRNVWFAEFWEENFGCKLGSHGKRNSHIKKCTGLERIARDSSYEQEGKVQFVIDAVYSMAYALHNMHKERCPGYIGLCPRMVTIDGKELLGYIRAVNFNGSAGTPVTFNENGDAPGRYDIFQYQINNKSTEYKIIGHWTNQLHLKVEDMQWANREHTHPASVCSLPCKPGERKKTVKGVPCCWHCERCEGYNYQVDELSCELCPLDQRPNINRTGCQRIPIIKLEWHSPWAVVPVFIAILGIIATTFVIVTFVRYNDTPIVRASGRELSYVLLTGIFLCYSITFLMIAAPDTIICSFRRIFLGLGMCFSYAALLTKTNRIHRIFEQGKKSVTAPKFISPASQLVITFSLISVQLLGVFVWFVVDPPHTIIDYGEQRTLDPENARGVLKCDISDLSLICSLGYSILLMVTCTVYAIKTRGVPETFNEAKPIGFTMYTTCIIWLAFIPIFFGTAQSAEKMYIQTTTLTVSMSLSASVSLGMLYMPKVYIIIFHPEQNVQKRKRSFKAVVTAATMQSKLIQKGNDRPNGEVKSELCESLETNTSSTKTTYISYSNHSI
On to `CCCCCSc1cc(OC)c(CCNC)cc1OC`, for which the z-score is 0.115. In turn, `CCOC(=O)C(O)(c1ccc(N(CC)S(=O)(=O)c2ccc(C)cc2)cc1)C(F)(F)F` (stereo not given) registered a z-score of 2.37. Regarding `CN(C)P1(N(C)C)=Nc2c(c(N)nn2C)C(c2ccccc2)=N1`, the z-score was 1.2. The figure for `Cc1ccc(Cc2c(C)nc3nc(SCC(=O)N4CCC5(CC4)OCCO5)nn3c2C)cc1` is -0.0184; for `O=C(Nc1ccc(Cl)cc1)Nc1nccs1` it is 8.34 (active). The figure for `CC(=O)OC1C2CCC1C(N1CCCC1)CC2` (stereo not given) is -0.278; for `COC(=NC1CCCCC1)C(O)c1c[nH]c2ccccc12` (stereo not given) it is -0.119; for `CON(C)C(=O)Nc1ccc(Cl)cc1` it is 0.516. The figure for `CN(C)CCOC(=O)c1cn(Cc2ccccc2)c2ccccc12` is 2.01. Regarding `CCN(c1ccc(C(O)(C(=O)OC)C(F)(F)F)cc1)S(=O)(=O)c1ccc(C)cc1` (stereo not given), the z-score was 1.21.

Regarding `S=C1CN=C(c2ccccc2)c2cc(Cl)ccc2N1`, the z-score was 4.29 (active). The figure for `Oc1ccc(C2NCc3ccccc3-n3cccc32)cc1Cl` (stereo not given) is 1.68; for `NC12CN3CN(CN(C3)C1)C2` (tested in a mixture with another compound) it is -0.55; for `Cc1cc(C=C2C(=O)NC(=S)NC2=O)c(C)n1-c1ccc2c(c1)OCO2` it is -0.495. The figure for `Cc1nn(Cc2ccccc2)c(Cl)c1C(=O)OC(C)C(=O)Nc1ccc(F)cc1Cl` (stereo not given) is 0.0724; for `CCCCc1nc(N2CCNCC2)c(C#N)c2c1CSC(C)(C)C2` it is 2.01; for `CCC(C)N1C(=O)/C(=C\c2ccc(N3CCCCCC3)cc2)C(=O)NC1=S` (stereo not given) it is -0.384.

As for `COc1cc2[nH]c(=O)n(-c3cccc(Cl)c3)c(=O)c2cc1OC`, the z-score was -0.0317.

Consider `CC(=NCC1CCCO1)c1c(O)n(-c2ccc(C)cc2)c(=O)[nH]c1=O` (stereo not given), for which the z-score stood at 2.68. The figure for `CCCCN1C(=N)C(CC)(CC)C(=O)NC1=O` is -0.0121; for `CCOC(=O)C1CCN(/C=C2/C(=O)NC(=O)N(c3ccc(OCC)cc3)C2=O)CC1` it is 0.14; for `CCCCn1c(C)c(C(=O)OCC)c2c(CN3CCOCC3)c(O)ccc21` it is 4.12 (active). The figure for `O=C(c1ccc2c(c1)ncn2C1CCCCCC1)N1CCC2(CC1)OCCO2` is -0.0497; for `O=C1NC(=O)N(c2ccc3c(c2)OCO3)C(=O)/C1=C/c1ccc(N2CCCCC2)o1` it is -0.618; for `O=C(Nc1ccc(Cl)cc1)O/N=C(\c1ccccc1)c1ccccn1` it is -0.375. The figure for `COc1ccc(-n2c(=O)[nH]c3ccccc3c2=O)cc1` is 0.343; for `CC(C)NC(C)C(=O)C12CC3CC(CC(C3)C1)C2` (stereo not given) it is 0.115.

With `Cn1cccc1CNCCc1ccccc1`, the z-score was 6.88 (active).

The compound `O=C(NC(Cc1ccccc1)C(=O)N1CCC2(CC1)OCCO2)C1CCCCC1` (stereo not given) returned a z-score of 0.317.

In turn, `Cc1ccc(N(C)C(=O)Oc2ccc(C(=O)c3ccc(Cl)cc3)cc2)cc1` showed a z-score of 0.23. The figure for `Clc1cccc(N2CCNCC2)c1Cl` is 0.654. Compound `CNC(=O)OCCc1n(C)cc[n+]1C` gave a z-score of -0.193.

For `O=C(Cn1c(=S)[nH]c2ccccc2c1=O)N1CCC2(CC1)OCCO2`, the z-score is 0.264.

As to `CCS(=O)(=O)N1CCCC(C(=O)N2CCC3(CC2)OCCO3)C1` (stereo not given), the z-score stood at 0.0065.

Regarding `Cc1noc(C)c1C(=O)N1CCC2(CC1)OCCO2`, the z-score was -0.294. The figure for `CCC(=NCc1ccc(F)cc1)c1c(O)n(C)c(=O)n(C)c1=O` is -0.274; for `COCCn1c(-c2ccccc2)cc(C(=O)O)c1C` it is 2.06.

Compound `CCN1C(=O)C(=C/C=C/c2ccco2)C(=O)N(CC)C1=S` displayed a z-score of -0.628. The figure for `CC1(C)CN2C(c3ccc(Cl)cc3)N2C1` (stereo not given) is 0.161; for `OC(Cc1ccccc1)(c1ccccc1)C1CN2CCC1CC2` (stereo not given) it is 2; for `Cn1cc(C(=O)Cc2ccccc2)c2ccccc21` it is 0.166. The figure for `CN(C)CCN=Cc1c(O)n(Cc2ccco2)c(=O)[nH]c1=O` is 0.184.

For the compound `COc1cc(-n2c(=S)[nH]c3ccccc3c2=O)c(Cl)cc1Cl`, the z-score is 6.65 (active).

With `CN(C)CC1CSCCC1(O)c1ccccc1` (stereo not given), the z-score came to 0.409. The figure for `CCOC(=O)C1=C(NC(=S)NC(=O)c2ccccc2)c2ccccc2CC12CCCC2` is 2.46; for `O=C1C2CCCN2C(c2cccc(Cl)c2)N1c1ccccn1` (stereo not given) it is -0.498; for `CCn1c(P(C)(=O)O)nc2ccccc21` it is -0.338. For `CCCCN1C(=O)NC(=O)/C(=C/c2cnc(SC)nc2)C1=O` the value was -0.221; for `CNCC(O)c1cccc(OC(=O)c2ccccc2C)c1` (stereo not given), 2.34. Turning to `O=C(COc1ccc(Cl)cc1)NC1CN2CCC1CC2` (stereo not given), the z-score is -0.215. For `O=c1[nH]c(=O)n(C2CCCCCC2)c(O)c1C=NC1CCN(Cc2ccccc2)CC1` the value was -0.182; for `CCC(=O)OC1(c2cccc(C)c2)CC(C)N(C)CC1C` (stereo not given), 0.852. Compound `CCS(=O)(=O)N1CCC(C(=O)N2CCC3(CC2)OCCO3)CC1` came in with a z-score of 0.00257. The figure for `CC(NC1CCCCC1)C(O)C12CC3CC(CC(C3)C1)C2` (stereo not given) is 2.39; for `O=C(c1cc2nc(-c3ccccc3)cc(-c3ccccc3)n2n1)N1CCC2(CC1)OCCO2` it is -0.525; for `CCN1CCN(c2ncnc3ccc(Br)cc23)CC1` it is 0.327. For `O=C(c1cc2ccccc2oc1=O)N1CCC2(CC1)OCCO2` the value was 0.602. In turn, `CCOC(=O)C1C2NC(=O)N(Cc3ccccc3)C1(C)Oc1c(OC)cccc12` (stereo not given) had a z-score of 0.0221. The figure for `Cn1cccc1CNCCc1ccc(F)cc1` is -0.24; for `O=c1c(C=NCc2cccs2)c(O)n(C2CCCCC2)c(=O)n1C1CCCCC1` it is -0.421; for `COc1ccc(C2NCc3ccccc3-n3cccc32)cc1` (stereo not given) it is 2.1. For `CSCc1nnc2n1-c1ccc(Cl)cc1C(c1ccccc1)=NC2` the value was -0.724.

For the compound `O=[N+]([O-])c1ccc(C2[C@H]3C(c4ccccc4)=NC4(CCCCC4)N23)cc1` (stereo not given in full), the z-score was determined as -0.0546. The figure for `O=C(c1ccccc1F)c1cn(Cc2ccccc2)c2ccccc12` is -0.253. The figure for `O=C(CN1C(=O)CN=C(c2ccccc2Cl)c2cc(Cl)ccc21)NCc1ccco1` is 2.98; for `Cc1cc(C)nc(NC2=NCCS2)n1` it is 0.179; for `O=C(COc1ccccc1)N1CCN(C/C=C/c2ccccc2)CC1` it is 0.702. For `CC(=O)N1CC(=O)Nc2ccc(Cl)cc2C1c1ccc(F)cc1` (stereo not given) the value was -0.284; for `CCCC(=O)Nc1cc(C(=O)N2CCC3(CC2)OCCO3)ccc1S(=O)(=O)c1ccc(C)cc1`, -0.0584. `O=C(CN1C(=O)CN=C(c2ccccc2)c2ccccc21)NCc1ccco1` had a z-score of -0.206.

As to `CN1CCN(Cc2nnc3n2-c2ccc(Cl)cc2C(c2ccccc2)=NC3)CC1`, the z-score is -0.238. In turn, `O=C1C2CCCN2C(c2ccc(Cl)cc2)N1c1ccccn1` (stereo not given) had a z-score of 2.77. For `COC(=O)C(O)(c1ccc(NC(=S)NC(=O)c2ccccc2)cc1)C(F)(F)F` (stereo not given) the value was 0.443; for `Cc1nn(C2CCOC(C)(C)C2)c2c1C(c1ccc(OC(C)C)cc1)SCC(=O)N2` (stereo not given), -0.843.

`Cn1c(O)c(C=NCc2ccco2)c(=O)n(C)c1=O` yielded a z-score of -0.19. Regarding `Cc1[nH]c2ccccc2c1CCCNC1CCCCC1`, the z-score was 0.385. As for `CN(C)C(=O)Oc1ccc(OC(=O)N(C)C)cc1`, the z-score was 0.415. For `COc1ccccc1N(CC(=O)NC1CCCCC1)C(=O)c1cnn(C(C)C)c1` the value was 0.21. The compound `Cc1nn(Cc2ccccc2)c(C)c1C=C1C(=O)NC(=S)NC1=O` came in with a z-score of -0.287. For `COc1ccc(CCNC(=O)COC(=O)Cc2ccccc2)cc1` the value was -0.0964; for `COCCCn1c(-c2ccc(OC)cc2)cc(C(=O)NC2CCCCCCC2)c1C`, -0.648. For `Nc1c(C(=O)OCc2ccccc2)c2nc3ccccc3nc2n1Cc1cccs1`, the z-score was found to be 0.248. The figure for `CC(C)Oc1cc(-n2c(=S)[nH]c3ccccc3c2=O)c(Cl)cc1Cl` is 12.9 (active); for `CCOC(=O)C1=C(N)OC(C)=C(C(=O)OCCOC)C12C(=O)Nc1ccccc12` (stereo not given) it is 0.399. The figure for `CN1/C(=C\C=Nc2ccccc2)C(C)(C)c2ccccc21` is -0.319.

On to `COC(=O)c1ccccc1-n1c(C)nc2ccccc2c1=O`, for which the z-score was -0.159. For `CCC(CC)C1C(C#N)=C(N)Oc2c1c(=O)oc1ccccc21` (stereo not given), the z-score was -0.103.

`O=c1c(C=NCCN2CCNCC2)c(O)n(C2CCCCC2)c(=O)n1C1CCCCC1` displayed a z-score of 2.42. The figure for `CN1CCN(Cc2ccc(Br)s2)CC1` is 0.759. The figure for `CC12CN3CC(C)(CN(C1)C3c1ccco1)C2=O` (stereo not given) is 0.289.

For the origin of these results see PubChem BioAssay AID488969 (Vanderbilt High Throughput Screening Facility, 2010).
